Data on 113 compounds can be found in PubChem BioAssay AID2102 (Southern Research Specialized Biocontainment Screening …, 2009).

SMILES strings stand for the structures. The whole screen tested about 1,100 compounds, of which about 210 (19%) were called active. The rule behind the calls is not given here. These entries were drawn from the full list. Entries with a potency or affinity are not part of this list.

A short description of the assay: host cell cytotoxicity, dose response, cytotoxicity control for SV40 T antigen inhibitor project, selected hits (AID 2102).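 Note: cells exposed to compounds for 72 hours.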 Particulars: Host cell viability cytotoxicity counter-screen; series mostly up to 50 µM.
`O=c1cc(-c2ccc(O)c(O)c2)oc2c(C3O[C@H](CO)[C@@H](O)[C@H](O)[C@H]3O)c(O)cc(O)c12` (stereo partly drawn): the outcome was inactive.
To `O=c1cc(-c2ccc(O)c(O)c2)oc2cc(O)c(C3OC(CO)C(O)C(O)C3O)c(O)c12` (stereo not drawn) belongs “inactive”.
The same measure for `COc1cc(/C=N\NC(=O)CNC(=O)c2cccc([N+](=O)[O-])c2)ccc1O`: “inactive”; for `Nc1ccc(OCCCc2c(N)nc(N)nc2N)cc1`: “inactive”.
For `COc1ccccc1NC(=O)Oc1ccc(NC(=O)c2ccco2)cc1`, the result was inactive.
To `Cc1cccc(/C=N/n2c(-c3ccncc3)n[nH]c2=S)c1` belongs “inactive”; to `S=c1[nH]nc(-c2ccc(Cl)cc2)n1/N=C/C=C/c1ccco1`, “inactive”; to `Oc1ccc(-c2cn3ccccc3n2)cc1O`, “inactive”.
To `C1=Cc2ccccc2Nc2ccccc21` belongs “inactive”.
For the compound `C[C@@H]1O[C@@H](OC2C(O)C(OCCc3ccc(O)c(O)c3)OC(CO)C2OC(=O)/C=C/c2ccc(O)c(O)c2)[C@H](O)[C@H](O)[C@H]1O` (stereo partly drawn), the compound was called inactive.
The same measure for `CCOc1cc(/C=C2\N=C3CCCCCN3C2=O)ccc1O`: “inactive”; for `Cc1nc(N)sc1N=Nc1c(C)n(C)n(-c2ccccc2)c1=O`: “inactive”.
To `O=Cc1sc(=O)n(Cc2cccc(C(=O)O)c2)c1Cl` belongs “inactive”.
Take `CN=c1scc(C)n1/N=C/c1ccc(O)cc1O`: the compound was called inactive.
To `CC(C)(C)OC(=O)N/N=C/c1ccc(N2CCOCC2)s1` belongs “inactive”; to `O=C(O)c1cc(S(=O)(=O)O)cc(Nc2c3ccccc3nc3ccccc23)c1O`, “inactive”.
The same measure for `O=C(CSc1nc2ccccc2c(=O)[nH]1)c1ccc(O)c(O)c1`: “inactive”; for `CN(C)c1ccc(NC(=O)CSc2nnc(-c3cnccn3)n2C)cc1`: “inactive”.
For `O=C1Nc2ccccc2/C1=N\N=C\c1ccc(O)c(O)c1`, the outcome was inactive.
As to `CN(C)c1ccc(Nc2cc(Cl)ncn2)cc1`, the call was inactive.
To `C/C(CC(=O)Nc1ccc(N(C)C)cc1)=N\NC(=O)c1ccc(Cl)cc1Cl` belongs “inactive”; to `O=C(N/N=C/c1ccc(O)c(O)c1)c1cccc(S(=O)(=O)N2CCCC2)c1`, “inactive”.
Turning to `COc1ccc(/C=N\NC(=O)c2ccc(=O)[nH]n2)cc1O`, the outcome was inactive.
The same measure for `N=C1/C(=C/c2ccc(Br)o2)C(=O)N=C2SC(CC(=O)N3CCCC3)=NN12`: “inactive”.
The same measure for `CN1CN(C)c2cccc3cccc1c23`: “inactive”; for `CCOc1ccc(S(=O)(=O)Nc2cc(Sc3ncn[nH]3)c3oc(=O)sc3c2)cc1`: “inactive”; for `COc1ccc(C2=CC3=C(Br)C(=O)C(C)(OC(=O)c4ccc(Cl)nc4)C(=O)C3=CO2)cc1` (stereo not drawn): “inactive”.
To `CCOc1ccccc1NC(=S)N1CCN(c2ccc(O)cc2)CC1` belongs “inactive”; to `O=C(NC(=S)N1CCN(c2ccc(O)cc2)CC1)c1cccs1`, “inactive”; to `COc1cc(/C=N/NC(=O)CNC(=O)c2ccco2)ccc1O`, “inactive”.
On to `O=C(COc1cccnc1[N+](=O)[O-])c1ccc(Cl)s1`, for which the result was inactive.
The same measure for `CN(C)c1ccc(NC(=O)c2cccc(N3C(=O)CCC3=O)c2)cc1`: “inactive”.
To `O=C(O)[C@H]1CCCC[C@H]1C(=O)Nc1ccc(Nc2ccccc2)cc1` belongs “inactive”; to `CCOc1ccc(-c2nc(=S)[nH][nH]2)cc1`, “inactive”; to `COc1ccc(/C=N/NC(=O)c2cc(O)c(O)c(O)c2)cc1Cn1cc([N+](=O)[O-])cn1`, “inactive”.
Turning to `C=CCNC(=S)Nc1ccc(N(C)C)cc1`, the compound was called inactive.
`CCc1cc(C(=O)N/N=C/c2ccc(O)cc2)c2ccccc2n1`: the call was inactive.
On to `COc1cc(/C=N/NC(=O)c2ccc(Cn3cc([N+](=O)[O-])cn3)o2)cc(Br)c1O`, for which the call was inactive.
To `COc1cc(/C=N/NC2=NCCCCC2)ccc1O` belongs “inactive”; to `ClC(Cl)(c1nnnn1-c1ccccc1)c1nnnn1-c1ccccc1`, “inactive”.
`Oc1ccc(C2CNCCc3c2cc(O)c(O)c3Cl)cc1` (stereo not drawn): the result was inactive.
To `S=c1[nH]nc(-c2n[nH]c3c2CCC3)n1/N=C/C=C/c1ccco1` belongs “inactive”; to `COc1cc(/C=N/NC(=O)CCn2nnc3ccccc32)ccc1O`, “inactive”; to `CC(C)C(=O)Nc1ccc(O)c(-c2csc(N)n2)c1`, “inactive”.
The same measure for `Cc1cc2cc3c(N)[nH]nc3nc2cc1C`: “inactive”; for `CN(C)C(=S)Nc1ccc(N2CCOCC2)cc1`: “inactive”.
To `O=S(=O)(c1ccc(NC(=S)N/N=C/c2ccc(O)c(O)c2)cc1)N1CCOCC1` belongs “inactive”; to `Oc1ccc(NC(=S)Nc2ccccc2)cc1`, “inactive”.
Regarding `O=C(CN1C(=O)/C(=C/c2ccco2)SC1=S)Nc1ccc(O)c(C(=O)O)c1`, the compound was called inactive.
To `O=C1/C(=C/C=C/c2ccco2)SC(=S)N1NS(=O)(=O)c1ccccc1` belongs “inactive”.
The same measure for `CCCCCCNC(=O)N[C@H](C(=O)NCCC[C@H]1CN2C(=NC[C@H]2C)N1CCC(c1ccccc1)c1ccccc1)C(C)O` (stereo partly drawn): “inactive”; for `COc1cccc(C=Nc2ccc(N3CCOCC3)cc2)c1O`: “inactive”; for `Cc1nn(-c2ccccc2)c2[nH]c(=O)c(CNc3ccc(N4CCOCC4)cc3)cc12`: “inactive”.
As for `COc1cc(CNc2ccc3c(c2)OCCO3)ccc1OCC(N)=O`, the outcome was inactive.
On to `COc1ccc(/C=N/Nc2nc(N3CCCC3)nc(N3CCCC3)n2)cc1O`, for which the compound was called inactive.
The same measure for `Cc1cc(C)nc(SSc2nc(C)cc(C)n2)n1`: “inactive”.
The same measure for `CN1C=CC=C/C1=C(\C#N)c1nc2ccccc2[nH]1`: “inactive”; for `O=Cc1cccn1-c1ccc(O)cc1`: “inactive”; for `Cc1ccc(NC(=O)CN2C(=O)N/C(=C/c3cccn3-c3ccc(C(=O)O)cc3)C2=O)cc1`: “inactive”.
For `O=C(O)C1Nc2c(O)cc(Cl)c([N+](=O)[O-])c2C2C=CCC12` (stereo not drawn), the compound was called inactive.
The same measure for `CN(C)c1ccc(NC(=O)CSc2nc3c(c(=O)[nH]2)CCCC3)cc1`: “inactive”; for `Cc1ccc(C2=NOC(=O)/C2=C\c2ccc(C)o2)cc1`: “inactive”.
The same measure for `CC1=NOC(=O)/C1=C\c1ccc(-c2ccc(Cl)c(C(=O)O)c2)o1`: “inactive”; for `O=C1C(=Cc2ccc(Br)o2)C(=O)c2ccccc21`: “inactive”.
With `O=C1ON=C(c2ccccc2)/C1=C\c1ccco1`, the outcome was inactive.
Consider `Nc1nc[nH]c(=O)c1N=Cc1ccccc1`, for which the compound was called inactive.
As for `O=C(c1ccco1)N1CCCC(Nc2ccc3c(c2)OCCO3)C1` (stereo not drawn), the result was inactive.
To `O=C(c1ccc2ccccc2c1)N1CCN(c2ccc(O)cc2)CC1` belongs “inactive”.
The same measure for `c1cncc(CNc2ccc3c(c2)OCO3)c1`: “inactive”; for `N#C/C(=C\c1ccc(O)c(O)c1)C(=O)c1ccc(O)c(O)c1`: “inactive”; for `CCOC(=O)c1ccc2c(c1)C1C=CCC1C(C(=O)O)N2` (stereo not drawn): “inactive”.
The same measure for `Oc1ccc(/C=N/NC(=S)NCC2CCCO2)cc1` (stereo not drawn): “inactive”; for `COc1ccc(-c2nc(O)c3cnccn23)cc1`: “inactive”.
Consider `CCN(CC)c1ccc(NC(=O)c2ccccc2F)cc1`, for which the compound was called inactive.
To `CCN(CC)c1ccc(NC(=O)c2ccco2)cc1` belongs “inactive”; to `CC(=O)Nc1ccc(OC(=O)C(CCS(C)(=O)=O)N2C(=O)c3ccccc3C2=O)cc1` (stereo not drawn), “inactive”; to `O=C(O)/C=C/c1ccc(O)c(O)c1`, “inactive”.
To `Oc1cc(O)cc(/C=C/c2ccc(O)c(O)c2)c1` belongs “inactive”; to `COc1cc(/C=N/NC(=O)C(C)n2nnc3ccccc32)ccc1O` (stereo not drawn), “inactive”.
To `O=C(N/N=C/c1ccc(OC(=O)c2ccco2)cc1)c1ccc[n+]([O-])c1` belongs “inactive”; to `Oc1ccc(O)c(-c2cnns2)c1`, “inactive”; to `O=C1CC(c2ccc(O)c(O)c2)Oc2c1ccc(O)c2O` (stereo not drawn), “inactive”.
As for `CC1=C(C)CS(=O)N(S(=O)(=O)c2ccc(Cl)cc2)C1` (stereo not drawn), the compound was classed as inactive.
Consider `COc1cc(/C=N/Nc2nc3ccccc3[nH]c2=O)ccc1O`, for which the result was inactive.
The same measure for `COc1cccc(-n2c(=O)c3ccccc3n3c(=S)[nH]nc23)c1`: “inactive”; for `COc1cc(-c2nnc(SCc3cc(=O)oc4cc(O)c(O)cc34)o2)cc(OC)c1OC`: “inactive”.
The same measure for `CCN(CC)CCN1C(=O)C(=O)/C(=C(/O)c2ccc(C)cc2)C1c1cccnc1` (stereo not drawn): “inactive”; for `CN=C1S/C(=C\c2ccc(O)c(OC)c2)C(=O)N1C`: “inactive”.
The same measure for `Cc1occc1C(=O)N/N=C/C=C/c1ccc(N(C)C)cc1`: “inactive”; for `COc1cc(/C=C2/C(=O)NN(c3ccc(Cl)c(Cl)c3)C2=O)cc([N+](=O)[O-])c1O`: “inactive”; for `Cc1ccc(/C=N\NC(=O)COc2ccc(C)cc2[N+](=O)[O-])cc1`: “inactive”.
For `CC(=O)CC1OC(=O)C(Br)=C1NCc1ccccc1` (stereo not drawn), the compound was called inactive.
The same measure for `O=c1[nH]sc2ccccc12`: “inactive”; for `CN(C)c1ccc(NC(=S)NCC2CCCO2)cc1` (stereo not drawn): “inactive”.
To `Cc1[nH]c2ccccc2c1-c1csc(NC(=O)CSCC(=O)O)n1` belongs “inactive”; to `O=C1COc2ccc(N3C(=O)C=CC3=O)cc2N1`, “inactive”; to `COc1cc(/C=C2\C(=N)N3N=C(S(C)(=O)=O)SC3=NC2=O)ccc1OS(=O)(=O)c1ccc(C)cc1`, “inactive”.
To `Cc1cc(-c2n[nH]c(=S)n2/N=C/c2c[nH]c3ccccc23)n[nH]1` belongs “inactive”; to `Cc1ccc2cc3c(N)[nH]nc3nc2c1`, “inactive”.
Regarding `COC(=O)CSc1nnc(CNc2ccc(OC)cc2)n1C`, the result was inactive.
The same measure for `C=CS(=O)c1sc(Cl)c(N2CCOCC2)c1[N+](=O)[O-]` (stereo not drawn): “inactive”; for `Cc1ccc2oc(=O)c(/C=C(\O)CC(C)C)nc2c1`: “inactive”; for `Nc1ccc(Nc2nc3ccccc3[nH]2)cc1`: “inactive”.
To `CCOC(=O)C1=C(C)N(c2ccccc2)C(=O)/C1=C\c1ccc(O)c(OC)c1` belongs “inactive”.
The same measure for `COc1ccc(NC2CCCN(C(=O)c3c(C)noc3C)C2)cc1` (stereo not drawn): “inactive”; for `COc1cc(/C=N/Nc2ccccn2)ccc1O`: “inactive”.
Turning to `Oc1ccc(/C=N/Nc2ccc(Cl)nn2)cc1O`, the compound was called inactive.
As for `C=CCNC(=S)NNC(=O)c1cc(O)ccc1O`, the result was inactive.
The same measure for `CCOc1cc(C(c2c(O)nc(SC)[nH]c2=O)c2c(O)nc(SC)[nH]c2=O)ccc1O`: “inactive”; for `COc1ccc(CNc2ccc(N3CCOCC3)cc2)cc1`: “inactive”; for `CC(=O)N1CCN(c2ccc(NCc3ccc(C)s3)cc2)CC1`: “inactive”.
The same measure for `Cc1ccc(CNc2ccc(N3CCOCC3)cc2)cc1`: “inactive”; for `CCOc1ccc(NCc2nnc(SCC(=O)Nc3cc(C)on3)n2-c2ccc(OC)cc2)cc1`: “inactive”.
